Assay outcomes from PubChem.
Hits are enriched below; roughly 4.8% of the tested compounds scored in any of these assays.
ATXN viability: cell viability loss in ATXN counter-screen. S2 cells (HEK-293 line with an ATXN2-luciferase reporter) viability, CellTiter-Fluor protease fluorescence, 24 h. Potency, µM (highest dose often 56.7 µM), hits mostly cytotoxic. 400,000 tested, 0.49% active. AID 651635; note: potency is the fitted concentration of half-maximal effect; nearly all actives have a fitted effect of over 40% in size
D3 antag: antagonists of human D3 dopamine receptor. P35462. D3R cells, DiscoveRx beta-arrestin luminescence, antagonist mode; hits give low values. max response, negative = inhibition, %. 360,000 tested, 2.5% active; in the data active = max response below about -50%; inconclusive = no clear call, values can overlap the other calls; note: % is set by controls: 0 for no effect and ±100 for the full control effect
Target sequence (P35462 whole entry, looked up): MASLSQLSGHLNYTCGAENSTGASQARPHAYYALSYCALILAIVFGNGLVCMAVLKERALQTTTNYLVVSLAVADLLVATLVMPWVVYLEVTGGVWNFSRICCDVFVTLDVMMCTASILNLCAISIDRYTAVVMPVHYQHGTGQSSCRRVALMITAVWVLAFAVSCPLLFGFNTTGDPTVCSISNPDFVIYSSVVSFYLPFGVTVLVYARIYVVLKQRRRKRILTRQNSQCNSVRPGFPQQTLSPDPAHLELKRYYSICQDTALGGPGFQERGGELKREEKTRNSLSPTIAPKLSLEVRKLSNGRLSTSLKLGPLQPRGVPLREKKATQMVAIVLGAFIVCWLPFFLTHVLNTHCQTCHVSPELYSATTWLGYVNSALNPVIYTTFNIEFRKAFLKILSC
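Cells expressing the human receptor were seeded at 1500 cells/well, incubated overnight at 37 degrees C in 5% CO2, then exposed to library compounds with dopamine controls for 90 minutes at 37 degrees C before luminescent detection.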
TGFb inhibitor: inhibitors of TGF-b signaling; HepG2 CAGA-GFP TGF-b/SMAD3 reporter, GFP fluorescence, 18 h; TGF-beta stimulated, 500 pg/mL final; Potency, µM (top dose mostly 46.1 µM), inactives show at the highest dose activity, negative = inhibition, most hits filed as inhibitors; 410,000 tested, 1.2% active; AID 588855; note: potency is the fitted concentration of half-maximal effect; % is set by controls: 0 for no effect and ±100 for the full control effect; nearly all actives have a fitted effect of over 65% in size
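HEPG2 CAGA-GFP reporter cells (1000/well, DMEM with 1% FBS) received compounds, then recombinant TGF-beta at 500 pg/mL final for 18 hours at 37 degrees C. Per-cell GFP summed per well was normalised to unstimulated and stimulated DMSO controls before curve fitting.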
DRD3 agonist: D3 dopamine receptor (human) agonism; P35462; D3R DiscoveRx beta-arrestin cells, luminescence, 90 min; max activation, %; 410,000 tested, 0.58% active; AID 652048; in the data active = max activation above about 30%; note: 0% is about no effect
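Agonist-mode cell screen: cells plated at 1500/well and incubated overnight at 37 °C, then exposed to library compounds for 90 min at 37 °C. Detection reagent was added for 30–60 min at room temperature, and luminescence was read.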
HepG2 tox: HepG2 cytotoxicity, counter-screen for TGF-b inhibitors | 410,000 tested, 0.76% active | HepG2 CAGA-GFP viability, ATP luminescence, 18 h | Potency, µM (highest dose often 46.1 µM), inactives show at the highest dose activity change, negative = cytotoxicity, hits mostly cytotoxic; note: potency is the fitted concentration of half-maximal effect
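HepG2 CAGA-GFP cells (1000/well, DMEM with 1% FBS) received compound, then TGF-beta at 500 pg/mL final, and were incubated 18 hours at 37 degrees C. Viability was read by CellTiter-Glo luminescence. Media-only wells were set as complete cell-killing and DMSO as no toxicity.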
ATXN2 expr inh: inhibitors of ATXN2 expression; HEK-293 ATXN2-luciferase reporter, luminescence, 24 h; Potency, µM (top dose mostly 57 µM), for the others: top-dose activity change, negative = inhibition, most hits filed as inhibitors; 360,000 tested, 0.72% active; AID 1745845; note: potency is the fitted concentration of half-maximal effect; % is set by controls: 0 for no effect and ±100 for the full control effect; nearly all actives have a fitted effect of over 55% in size
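ATXN2-luciferase reporter cells (luciferase flanked by upstream and downstream ATXN2 gene portions) were treated 24 h at 37 °C with compounds at up to 57 uM. SteadyGlo luminescence gave expression; GF-AFC fluorescence gave viability.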
Starred values were filed as active, the others as inactive; i = inactive; ? = inconclusive; nt = no result given. Unless noted, calls come from the whole dose curve; as a rule, active = well fitted curve in the direction sought with a large enough effect; inconclusive = small, poorly fitted or top-dose-only effect, or another doubt; inactive = no such curve, though single readings can be large; an effect the other way counts as inactive or inconclusive.

SMILES | ATXN viability | D3 antag | TGFb inhibitor | DRD3 agonist | HepG2 tox | ATXN2 expr inh
Cc1[nH]c2ccccc2c1CN1CCC(CO)(Cc2ccccc2)CC1 | i | -11 | -14% | -16 | -30% | ?
COc1ccc(Cl)cc1-c1cc(C(=O)NCc2ccccc2)[nH]n1 | i | -59* | -34% | -23 | -25% | -1%
Nc1nc(N2CCN(Cc3ccccc3)CC2)n[nH]1 | i | 21 | -4% | 51* | -9% | 10%
CN(CCOC(=O)c1ccc2c(c1)OCCO2)Cc1ccccc1 | i | -79* | -2% | 0 | -23% | 26%
Cc1c(Cl)cccc1NC(=O)CCN1CCCCC1 | i | -58* | -1% | -4 | -13% | ?
COc1cccc(CNCCSc2nnnn2-c2ccccc2)c1OC | i | nt | 19% | -18 | -22% | -6%
COC(=O)c1ccc2c(c1)C(C)(C)C(/C=C/c1ccc(OC)c(OC)c1OC)=[N+]2C | ? | -88* | 10µM* | -21 | -94% | 25µM*
COc1ccc(NC(=O)C(NC(=O)/C=C\c2ccc3c(c2)OCO3)c2ccc(C)cc2)cc1 (configuration not stated) | i | nt | 9% | -20 | 0% | -15%
CCO[C@@H]1OC(C(=O)NC2CC2)=C[C@H](c2c[nH]c3ccccc23)[C@H]1CCCO | i | -65* | -4% | 4 | -2% | 13%
COC(=O)CN1C(=O)C(C)(C)c2cc(S(=O)(=O)NCc3ccc(Cl)cc3)ccc21 | i | nt | -1% | 6 | 5% | 6%
OC1CCCN(Cc2c3ccccc3cc3ccccc23)C1 (configuration not stated) | i | 17 | -13% | -1 | -12% | 18µM*
O=C(c1ccccc1)c1ccccc1N1C(=O)C=CC1=O | nt | ? | ? | -18 | -22% | ?
CN(C)CCCn1c(=S)[nH]c2ccccc2c1=O | i | -15 | 4% | -4 | -13% | -11%
CCCCc1ccc(NC(=S)NCCc2ccc(F)cc2)cc1 | i | ? | 16µM* | -15 | -105% | -9%
CN(C)c1ccc(C=Nc2ccc(/C=C3\C=Cc4ccccc43)cc2)cc1 | nt | nt | 1% | nt | -25% | nt
COc1ccc(Cl)c(-c2cc(C(=O)Nc3ccc(F)cc3)[nH]n2)c1 | i | -52* | -9% | -20 | -44% | 6%
COC(=O)c1cc2nc(-c3ccc(OC)c(OC)c3)cc(C(F)(F)F)n2n1 | i | -70* | 27% | 0 | 5% | -3%
COc1ccc(NC(=O)CC2C(=O)N(c3ccccc3)C(=O)N2CCc2sccc2C)cc1 (configuration not stated) | ? | nt | -1% | 10 | -23% | 7%
CCOC(=O)c1cc(-c2ccc(F)cc2)n(CCC(=O)Nc2nc3ccc(OC)cc3s2)c1C | nt | nt | ? | -4 | -39% | nt
Cc1cc(=O)[nH]c(N/N=C/c2ccccn2)n1 | i | 2 | ? | 0 | -11% | ?
Cn1c(CN2CCCC2)nc2cc(NS(=O)(=O)c3ccccc3)ccc21 | i | -80* | 1% | -35 | -9% | 2%
Cc1ccc(C(=O)C[n+]2cccc3cccc(O)c32)cc1 | nt | nt | -6% | nt | -11% | nt
COC(=O)c1c(NC(=O)C2CCCCC2)sc2c1CCN(C(C)C)C2 | i | ? | 9% | -11 | 8% | -8%
Cc1cc(OCC(O)CN2CCc3ccccc3C2)ccc1Cl (configuration not stated) | i | -98* | ? | -20 | -39% | -16%
O=C1C(Cc2ccccc2)Nc2ncnc(N3CCCCC3)c2N1Cc1ccccc1 (configuration not stated) | i | -9 | -1% | -9 | -9% | -5%
SMILES | ATXN viability | D3 antag | TGFb inhibitor | DRD3 agonist | HepG2 tox | ATXN2 expr inh
N#Cc1ccc(C(=O)Nc2nnc(-c3cccs3)o2)cc1 | i | -17 | -9% | -3 | -20% | ?
COc1cc2c(cc1O)CCN[C@]21CS[C@@H]2c3c(OC(C)=O)c(C)c4c(c3[C@H](COC1=O)N1[C@@H]2[C@H]2c3c(cc(C)c(OC)c3O)C[C@@H]([C@@H]1O)N2C)OCO4 | ? | nt | nt | -14 | nt | nt
CCn1c(-c2ccccc2F)nc2cc(NC(C)=O)cc(C(=O)N3CCCC3c3nccs3)c21 (configuration not stated) | i | nt | nt | nt | nt | nt
CN1CCN(CCCCOc2ccc(Br)cc2)CC1 | i | -7 | 5% | -1 | 0% | nt
CCc1cc(=O)[nH]c(SCC(=O)N2CCC(Cc3ccccc3)CC2)n1 | ? | -59* | 0% | -20 | 4% | 6%
COc1cccc(C(=O)Nc2c(C(=O)N3CCN(c4ccc(F)cc4)CC3)oc3ccccc23)c1 | i | nt | -8% | 0 | -5% | 1%
CN(C)N=Nc1nc[nH]c1C(N)=O | i | 3 | -9% | 6 | -16% | ?
Cc1ccc(CN2CCN(/N=C/c3cc(Br)cc(Br)c3O)CC2)cc1 | ? | -15 | -4% | -18 | -1% | -3%
OC(c1ccc(F)cc1)C(CN1CCOCC1)c1ccccc1 (configuration not stated) | ? | -15 | 3% | 1 | 0% | -12%
O=C1C=C(c2cccc(CO)c2)C[C@@H](c2ccc3c(c2)OCO3)C1 | i | -28 | -3% | 6 | -22% | 9%
COC(=O)c1ccccc1Nc1ccnc(Cl)n1 | i | -25 | 0% | 3 | 20µM* | 4%
CCCC1([C@H](O)C/C=C/[C@H]2[C@H](O)CC(=O)[C@@H]2CCCCCCC(=O)OC)CCC1 | 35µM* | nt | nt | 9 | nt | nt
CC(NC(=O)/C(C#N)=C/c1ccc([N+](=O)[O-])o1)c1ccccc1 (configuration not stated) | ? | -96* | ? | -7 | -79% | ?
C[C@@H]1CN(Cc2ccc3c(c2)CN(Cc2cccc4c2OCO4)CCO3)C[C@H](C)O1 | i | nt | nt | nt | nt | nt
CCc1ccc(-n2nc(CO)c(C(=O)NCCCCc3ccccc3)n2)cc1 | nt | nt | ? | 12 | -20% | nt
